MITF act = activators of MITF-driven TRPM1 promoter reporter, primary screen, cell-based, SK-MEL-5, luciferase, single point; activation, % at 12.5 µM; AID 588334, 2011; SK-MEL-5 TRPM1-promoter luciferase, 24 h; % of positive control, neutral wells = 0; actives 0.75% (n = 300,000);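 active = mean activation of at least 80% with every replicate also reaching 80%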;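 note: 0% = neutral control wells and 100% = parthenolide positive control wells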
esBAF inh = Bmi1 luciferase reporter increase in mESCs, primary screen, esBAF inhibitor project, mouse ES cells, Bmi1 luciferase knock-in, single point; 24 h; 100% = twice the neutral-well signal; reporter increase, % at 12.5 µM; actives 2% (n = 350,000); AID 602393, 2012; in the data active = activation above about 40%;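 note: 0% = median of the plate's neutral control wells and 100% = double that signal; a rise in the Bmi1 reporter signal indicates esBAF inhibition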
C2C12 statin = suppressors of statin myotoxicity in C2C12 myotubes, primary screen, cell-based, single point, plate reader; rescue of ATP level, % at 7.49 µM; actives 0.78% (n = 330,000); C2C12 myotubes + simvastatin, ATP luminescence, 48 h; scaled: DMSO 0, geranylgeraniol control 100;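 active = mean ATP rescue above about 67%, or every replicate alone reaching that limit, limit read from the data, passing the limit was not always enough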;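 note: myotubes were challenged with 10 µM simvastatin during compound exposure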
Rtt109 Vps75 = inhibitors of C. albicans Rtt109/Vps75 HAT, primary screen, biochemical, ThioGlo CoA-SH fluorescence, plate reader | AID 540336, 2011 | Histone acetyltransferase RTT109 (Candida albicans (strain SC5314 / ATCC MYA-2876)), … | inhibition, % at 34.9 µM | purified Rtt109/Vps75, 4 h | actives 0.16% (n = 330,000);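 active = inhibition of at least 50% in every replicate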
Target sequence (Q5AAJ8 whole entry, looked up): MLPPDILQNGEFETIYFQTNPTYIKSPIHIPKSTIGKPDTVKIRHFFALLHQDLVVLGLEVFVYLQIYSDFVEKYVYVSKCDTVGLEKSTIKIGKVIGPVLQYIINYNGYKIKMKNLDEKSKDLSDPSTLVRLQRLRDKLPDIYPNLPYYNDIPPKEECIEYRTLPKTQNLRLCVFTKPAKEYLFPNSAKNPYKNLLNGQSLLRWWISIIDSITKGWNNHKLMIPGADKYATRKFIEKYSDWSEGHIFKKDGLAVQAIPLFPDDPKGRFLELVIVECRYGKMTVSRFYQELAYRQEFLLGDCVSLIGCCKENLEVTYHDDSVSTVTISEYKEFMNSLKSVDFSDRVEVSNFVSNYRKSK
Wnt act = Wnt/beta-catenin pathway activators, primary screen, cell-based, plate reader, single point; Wnt/beta-catenin reporter cell assay, activator; activation, % at 9.35 µM; actives 1.2% (n = 300,000); AID 743398, 2014; in the data active = activation above about 30%, passing the limit was not always enough;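 note: 0% = neutral control wells and 100% = positive control wells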
Active calls of the source: *; · = no result shown; ! = repeats disagree. In the library only some 3.1% were active in any assay of this set; here they are far more common.

SMILES	MITF act	esBAF inh	C2C12 statin	Rtt109 Vps75	Wnt act
COC(=O)[C@@H]1[C@@H](CO)[C@@H]2Cn3c(ccc(-c4ccccc4)c3=O)[C@H]1N2CC1CCOCC1	·	-0.4	4.4	·	·
Cc1cccc(S(=O)(=O)N2[C@@H]3c4ccc(-c5ccc(F)cc5)c(=O)n4C[C@H]2[C@H](CO)[C@H]3C(=O)O)c1	·	-0.4	14.3	·	·
O=C(Cc1ccc(Cl)c(Cl)c1)NCC1(N2CCOCC2)CCCCC1	4.2	·	·	2.7	44.9*
Cc1cccc(NP(C)(=O)c2nc3c(s2)CCCC3)c1 (stereo not given)	47.5	25.1	142.7*	·	-0.7
COc1ccc(C(CNC(=O)Cc2ccc(Cl)c(Cl)c2)N2CCCCC2)cc1 (stereo not given)	15.2	-5.1	3.9	6.0	1.7
CN(C(=O)Oc1ccc(Cl)c2cccnc12)c1ccccc1	5.4	·	·	-2.9	·
Cc1cccc(S(=O)(=O)N2[C@@H]3Cn4c(ccc(-c5ccncc5)c4=O)[C@H]2[C@@H](C(=O)O)[C@@H]3CO)c1	·	-2.4	-3.7	·	·
Cc1ccc(Cn2nc(C(=O)Nc3ccc(Br)cc3)cc2C)cc1	38.2	59.4*	12.0	17.7	5.4
CN1C(=O)C(C2c3ccccc3C(=O)N2Cc2ccccc2)C(=O)N(C)C1=O (stereo not given)	3.4	-3.9	108.4*	-15.5	·
CC=Cc1ccc2n(c1=O)C[C@@H]1[C@@H](CO)[C@H](C(=O)OC)[C@H]2N1S(=O)(=O)c1cccc(C)c1 (mixture of isomers)	·	2.3	-15.8	·	·
O=C(O)[C@@H]1[C@@H](CO)[C@@H]2Cn3c(ccc(-c4ccncc4)c3=O)[C@H]1N2C(=O)C1CC1	·	1.5	29.2	·	·
COC(=O)[C@H]1[C@H](CO)[C@H]2Cn3c(ccc(-c4ccc(F)cc4)c3=O)[C@@H]1N2Cc1ccccc1	·	-0.1	60.5	·	·
CN1CCN(c2ccc3c(c2)S(=O)(=O)c2ccccc2C3=O)CC1	92.9*	-1.5	24.4	-39.0	24.7
O=C(O)[C@@H]1[C@@H](CO)[C@@H]2Cn3c(cccc3=O)[C@H]1N2C(=O)c1ccccc1	·	-0.4	13.7	·	·
CC=Cc1ccc2n(c1=O)C[C@H]1[C@H](CO)[C@@H](C(=O)O)[C@@H]2N1S(=O)(=O)c1ccccc1F (mixture of isomers)	·	-0.3	-15.0	·	·
CCOC(=O)C(O)(c1ccc(NC(=O)NC2CCCCC2)cc1)C(F)(F)F (stereo not given)	47.4	45.6*	-39.9	1.5	6.2
COC(=O)[C@H]1[C@H](CO)[C@H]2Cn3c(ccc(C4=CCCCC4)c3=O)[C@@H]1N2CC1CC1	·	-1.4	-15.3	·	·
CCOc1ccc(C2CC(c3c(O)n(C)c(=O)n(C)c3=O)=NN2)cc1 (stereo not given)	·	·	·	11.0	30.1*
CCOc1ccc(-n2c(CC)nc3ccccc3c2=O)cc1	-8.9	-4.7	130.8*	3.0	-2.3
Cc1ccccc1[N+](=O)[O-]	-10.6	-5.9	-1.0	1.1	-2.2
COC(=O)[C@H]1[C@H](CO)[C@H]2Cn3c(ccc(-c4ccccc4)c3=O)[C@@H]1N2CCc1ccccc1	·	-1.3	-57.3	·	·
Cc1ccc(C(=O)C2CN(C)CC2C(=O)c2ccc(C)cc2)cc1 (stereo not given)	12.6	60.4*	-5.5	3.0	·
Clc1ccc(COC(Cn2ccnc2)c2ccc(Cl)cc2Cl)cc1 (stereo not given)	-8.8	-12.1	-6.9	74.0*!	-3.9
CC=Cc1ccc2n(c1=O)C[C@H]1[C@H](CO)[C@@H](C(=O)OC)[C@@H]2N1CC1CCOCC1 (mixture of isomers)	·	0.9	-3.9	·	·
O=C1C2CCCN2C(c2cccnc2)N1c1nccs1 (stereo not given)	0.8	-2.5	154.9*	-0.4	·
SMILES	MITF act	esBAF inh	C2C12 statin	Rtt109 Vps75	Wnt act
O=C(O)[C@H]1[C@H](CO)[C@H]2Cn3c(ccc(-c4ccncc4)c3=O)[C@@H]1N2C(=O)C1CCC1	·	-0.1	0.9	·	·
CCOC(=O)c1nc2ccccc2c(=O)n1-c1ccc(C)cc1C	4.8	0.4	9.1	-2.8	·
Cc1ccc(N)c(C(=O)c2ccc(Br)cc2)c1	0.4	·	·	·	1.5
CN(C)CCCN=Cc1c(O)n(CCc2ccc(F)cc2)c(=O)[nH]c1=O	·	-1.1	-5.0	-19.9	38.5*
O=C1NC(=O)C(Sc2ccccc2[N+](=O)[O-])C(=O)N1	-16.0	1.4	7.6	86.1*	-0.1
CN(C)C(=O)Oc1c(Cl)cc(Cl)c2cccnc12	-1.7	-7.7	4.8	-10.8	48.1*
O=C1CC2OCC=C3CN4CCC56c7cc([N+](=O)[O-])ccc7N1C5C2C3CC46 (stereo not given)	-0.4	-1.8	2.9	1.3	-1.5
NNc1n[nH]c(=S)n1N	·	·	·	138.6*	-0.7
COc1cc(/C=C/c2nc3ccccc3c(=O)n2-c2ccc(O)cc2)ccc1O	-0.9	-0.3	116.8*	14.5	4.8
CCOC(=O)c1ccccc1N	3.6	-8.0	-1.4	1.9	-1.5
O=C1/C(=C\c2ccccc2)C2OCC=C3CN4CCC56c7ccccc7N1C5C2C3CC46 (stereo not given)	-4.1	6.2	137.5*	1.8	-1.3
O=C(Cc1ccccn1)N1CCCCN2[C@H](C1)[C@@H](c1ccc(-c3ccccc3F)cc1)[C@@H]2CO	·	0.5	-29.7	·	·
C=CCOC(=O)C1=C(C)OC(N)=C(C#N)C12C(=O)N(CN1CCOCC1)c1ccccc12 (stereo not given)	3.5	-3.5	111.2*	-2.7	·
Cc1ccc(C(=O)C2CN3CCC2CC3)cc1 (stereo not given)	-4.9	-10.9	-6.2	14.1	-2.6
CCOC(=O)c1cc2c(cn1)[nH]c1ccccc12	49.1	50.1*	7.7	-5.3	9.3
CC(C)c1oc(=O)cc2c1[C@@H](O)[C@H]1OC(=O)[C@@]3(C)C[C@@H](O)[C@@H](O)[C@@]2(C)C13 (stereo not given in full)	-62.2	-3.7	95.9*	-9.2	-26.4
O=C(O)C[C@@H]1CC[C@H]2NC[C@H](O)COC[C@@H]2O1	·	-0.3	-14.1	·	·
Cc1ccc(N)c(N)c1	99.0*	-22.4	-0.4	0.1	29.1
CN1C(=O)C(C2c3ccccc3C(=O)N2Cc2ccc([N+](=O)[O-])cc2)C(=O)N(C)C1=O (stereo not given)	·	-7.5	-1.4	·	·
CC=Cc1ccc2n(c1=O)C[C@H]1[C@H](CO)[C@@H](C(=O)OC)[C@@H]2N1C(=O)CC1CC1 (mixture of isomers)	·	-3.4	13.8	·	·
Nc1ccccc1C(=O)OCc1ccc([N+](=O)[O-])cc1	53.9	57.4*	4.0	1.3	4.0

Source: PubChem BioAssay
